Bioassay records deposited in PubChem by several laboratories.
Shown are actives, neighbours in structure and some others; about 5% of the full set was active somewhere.
ALR H2O2 inh: inhibitors of human ALR sulfhydryl oxidase, primary screen, biochemical, H2O2 detection, HRP-luminol luminescence, single point; AID 485317, 2010; actives 3.8% (n = 290,000); inhibition, % (no concentration beside the values); FAD-linked sulfhydryl oxidase ALR (Homo sapiens), P55789; purified ALR, DTT oxidation;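 active means mean replicate inhibition above about 79%, with every replicate also reaching it, limit read from the data; inconclusive means only one of the two criteria met; inactive means mean below limit and not every replicate reaching it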
PREPL inhibitor: PREPL enzyme inhibitors, primary screen, biochemical, fluorescence polarization | Prolyl endopeptidase-like (Homo sapiens), Q4J6C6 | recombinant PREPL, fluorescence polarization activity-based probe | inhibition, % at 5.96 µM | actives 0.68% (n = 320,000) | AID 2751, 2010;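 further: 0% = enzyme with DMSO and 100% = wells lacking enzyme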
CHT allo act: CHT positive allosteric modulators, primary screen, cell-based, membrane potential dye, choline EC20 | High affinity choline transporter 1 (Homo sapiens), Q9GZV3 | CHT-expressing cells; hits give high values; LV-AA mutant CHT in HEK293 cells | B-score at 10 µM | actives 0.49% (n = 310,000) | AID 488977, 2010;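 active means initial fluorescence not abnormally high and integrated response B-score, plate-corrected, over 3 SD above library mean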
Target sequence (Q9GZV3 whole entry, looked up): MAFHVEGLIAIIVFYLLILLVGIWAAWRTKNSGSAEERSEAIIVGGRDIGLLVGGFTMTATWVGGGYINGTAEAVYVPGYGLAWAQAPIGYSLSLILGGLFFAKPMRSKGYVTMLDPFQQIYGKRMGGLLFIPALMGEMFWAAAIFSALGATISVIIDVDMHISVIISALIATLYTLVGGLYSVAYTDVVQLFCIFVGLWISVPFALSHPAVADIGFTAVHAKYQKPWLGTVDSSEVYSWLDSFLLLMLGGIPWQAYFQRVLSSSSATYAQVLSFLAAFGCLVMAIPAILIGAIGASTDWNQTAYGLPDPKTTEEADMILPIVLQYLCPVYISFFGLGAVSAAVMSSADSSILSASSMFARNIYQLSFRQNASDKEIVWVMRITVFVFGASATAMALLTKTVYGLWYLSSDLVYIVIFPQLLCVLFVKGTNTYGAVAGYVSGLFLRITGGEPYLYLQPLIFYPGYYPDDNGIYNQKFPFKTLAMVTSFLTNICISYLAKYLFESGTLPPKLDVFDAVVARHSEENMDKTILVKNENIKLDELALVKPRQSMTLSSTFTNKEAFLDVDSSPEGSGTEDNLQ
AI-2 QS modul: Vibrio harveyi AI-2 quorum sensing modulators, primary screen, JMH597 strain, luminescence/OD600 ratio; AID 2094, 2009; actives 0.4% (n = 300,000); activity change, % at 7.5 µM; Vibrio harveyi JMH597 AI-2 luminescence/OD600 ratio, 9 h; hits give low values; strain lacks LuxN and CqsS sensors; 0 = neutral-control median; in the data active means activity change below about -75%, passing the limit was not always enough; inconclusive means no clear call, values can overlap the other calls;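 further: luminescence divided by OD600 gain over 9 h not by final OD600 alone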
CHT inh: inhibitors of human choline transporter CHT; CHT-expressing cells, membrane potential dye, choline response; hits give low values; B-score at 10 µM; High affinity choline transporter 1 (Homo sapiens), Q9GZV3; actives 0.86% (n = 310,000); AID 488975, 2010;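 active means B-score over 3 SD under the library average, and starting fluorescence ratio not unusually high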;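 further: choline stimulus applied at its EC90 after an EC20 pre-addition; B-score computed on integrated fluorescence ratio after choline addition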
PREPL inh cf: human PREPL enzyme inhibitors, confirmation, biochemical, fluorescence polarization | shares compounds with PREPL inhibitor | recombinant PREPL, fluorescence polarization activity probe | inhibition, % at 5.96 µM | actives 67% (n = 2,000) | AID 2803, 2010;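 further: 0% = protein with DMSO and 100% = wells lacking protein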
* marks the source's active call; other numbers are inactive results; i = inactive; u = inconclusive; x = no result shown. Unless noted, no stated cut-off is given here; in the data, active means inhibition above about 43%; inactive means the rest.

SMILES	ALR H2O2 inh	PREPL inhibitor	CHT allo act	AI-2 QS modul	CHT inh	PREPL inh cf
CCN1C(N(C)CCc2c[nH]c3ccccc23)=N[C@@H](c2cccc(C(F)(F)F)c2)C(C(=O)OC)=C1C	-1	56*	x	x	x	42
COc1ccc(N2CCN(C(=O)c3cn(C4CCCC4)c(=O)c4c3c3ccccc3n4C)CC2)cc1	-14	62*	i	17	i	61*
CC(=O)Oc1ccc2c(c1)Oc1cc(OC(C)=O)ccc1C21OC(=O)c2ccccc21	2	95*	i	x	i	112*
O=[N+]([O-])c1ccc(N2CCN(Cc3cccc([N+](=O)[O-])c3)CC2)cc1	2	45*	i	25	i	44*
Clc1ccc(-c2csc(=Nc3cccnc3)n2CCCn2ccnc2)cc1Cl	x	56*	i	9	i	58*
Cc1cccc(C)c1NC(=O)CNC(=O)CN1C(=O)NC2(CCc3ccccc32)C1=O (stereo unspecified)	x	15	x	x	x	x
CCO[C@H]1OC(C(=O)N2CCN(Cc3ccc4c(c3)OCO4)CC2)=C[C@@H](c2ccc(Br)cc2)[C@@H]1CCCO	-6	47*	i	8	i	44*
N#Cc1cc(C#N)c(SCC(=O)N2CC(=O)Nc3ccccc32)nc1N	3	46*	x	x	x	38
CC1=Nc2ccccc2/C1=C\c1sc(Nc2ccc(C)cc2)nc1O	x	52*	i	27	i	46*
Cn1nc(-c2ccc(Cl)cc2)nc2c(=O)n(C)c(=O)nc1-2	-176	44*	i	-77*	i	60*
CCc1cc(=O)[nH]c(-n2[nH]c(-c3ccccc3)cc2=O)n1	29	57*	i	21	i	2
COc1ccc(/C=N/Nc2cc(C)nc3ccc(OC)cc23)c(OC)c1	86*	89*	i	15	i	81*
Nc1cc(=O)[nH]n1C1CCCC1	23	0	i	3	i	x
Nc1nn(-c2ccccc2)c(N)c1N=Nc1ccccc1F	1	54*	i	-25	i	56*
Cc1ccc(CCNC(=O)C2CCCN(S(=O)(=O)c3cnc[nH]3)C2)cc1 (stereo unspecified)	49	10	i	54	i	x
COc1ccc(N2C(=O)CC(C)(C)CC2=O)cc1OC	-1	1	i	1	i	x
Cc1cc(NC(=O)CN2C(=O)NC(C)(c3ccc(OC(F)F)cc3)C2=O)no1 (stereo unspecified)	-2	18	i	-74	i	x
CCCn1c(N)c(C(=O)CSc2nnc(N)s2)c(=O)[nH]c1=O	0	11	x	x	x	x
Cc1ccc(S(=O)(=O)N2CCOCC2)cc1C(=O)N1CC(C)OC(C)C1 (stereo unspecified)	3	13	i	15	i	x
CCN(CC)S(=O)(=O)c1ccc(O)c(C(=O)OCC(=O)N2CCCC2)c1	-2	1	i	20	i	x
CCN(CC)S(=O)(=O)c1cccc(NC2=NCCCCC2)c1	1	7	i	11	i	x
Cc1ccc(O)c(NC(=S)NC(=O)/C=C/c2ccco2)c1	30	7	i	24	i	x
COC(=O)C1CCN(S(=O)(=O)Cc2ccccc2Cl)CC1	-1	x	i	3	i	x
CCc1ccc(NC(=O)c2nc(S(=O)(=O)Cc3ccccc3)ncc2Cl)cc1	-5	-3	i	28	i	x
COc1cccc(-c2ccc(SCC(=O)NC3CCCCC3)nn2)c1	-9	44*	i	3	i	43
SMILES	ALR H2O2 inh	PREPL inhibitor	CHT allo act	AI-2 QS modul	CHT inh	PREPL inh cf
O=C(COC(=O)Cc1ccc(S(=O)(=O)N2CCOCC2)s1)Nc1ccc([N+](=O)[O-])cc1	7	45*	x	x	x	38
FC(F)(F)c1ccc(N/N=C/c2cccnc2)nc1	-3	4	i	3	i	x
C#CCOCCOCCOCCNc1nc(N2CCN(C(=O)[C@H](Cc3ccc(O)cc3)n3cc([C@@H](N)C(C)CC)nn3)CC2)nc(N2CCN(C(=O)[C@H](Cc3cc4ccccc4[nH]3)n3cc([C@@H](N)Cc4ccc(O)cc4)nn3)CC2)n1 (stereo partly specified)	-4	53*	i	15	i	48*
CCOC(=O)C1CCN(S(=O)(=O)c2ccc3c4c2CC(=O)N4CC(C)S3)CC1 (stereo unspecified)	x	-6	i	21	i	x
C#CCn1cc(/C=N/Nc2nc3ccccc3[nH]2)c2ccccc21	11	55*	i	27	i	63*
CC(=O)n1cc([C@@H]2C=C(C(=O)N3CCN(C)CC3)O[C@H](OCc3ccc(CO)cc3)C2)c2ccccc21	-51	46*	i	4	i	52*
O[C@H]1COC2C1OC[C@@H]2O (stereo partly specified)	x	-11	i	25	i	x
Cc1sc2ncnc(N/N=C/c3ccccc3O)c2c1C	91*	66*	i	u	i	65*
Cc1cc(NC(=O)CCC(=O)N(Cc2ccc(F)cc2)C(C(=O)NC2CCCC2)c2ccco2)no1 (stereo unspecified)	x	5	i	6	i	x
CCOC(=O)c1sc(=S)n(-c2ccccc2)c1N	18	7	i	20	i	x
CCC(CN(C)C)Oc1cc(NCc2ccccc2)c2ncn(C(C)C)c2c1 (stereo unspecified)	x	63*	x	x	x	51*
C=CCOc1ccccc1CN1CCC(Oc2cc(C(=O)NC3CC3)ccc2OC)CC1	-9	x	i	4	i	x
CCOc1cc(CNc2ccc(O)cc2)ccc1OCc1ccc(Cl)cc1Cl	-63	57*	i	27	i	51*
Cc1c(CCC(=O)NCCCn2ccnc2)c(=O)oc2c(C)c3oc4c(c3cc12)CCCC4	-3	49*	i	17	i	38
CC(NC(=O)c1cc(=O)[nH]c2ccccc12)c1ccccc1 (stereo unspecified)	3	-1	i	10	i	x
CS(=O)(=O)c1ccccc1C(=O)N(CCC1=CCCCC1)c1c(N)n(Cc2ccccc2)c(=O)[nH]c1=O	x	8	i	26	i	x
Cn1c(=O)cc2c3c(c(N4CCCCC4)ccc31)C(=O)c1ccccc1-2	18	55*	i	-5	i	57*
COc1ccc(-c2ccc(C#N)c(SCC(=O)OCc3ccccc3)n2)cc1OC	-5	58*	i	24	i	16
Oc1cccc(Nc2nc(O)c(/C=C3\C=Nc4ccccc43)s2)c1	13	53*	i	x	i	52*
c1ccc2sc(SCc3ccc(-c4nnco4)cc3)nc2c1	-4	-14	i	-21	i	x
COc1ccc(C(=O)Nc2ccc(-c3ccc(C)o3)cc2)cc1S(=O)(=O)N1CCOCC1	x	63*	i	11	i	37
CC(C)Cn1c(SCC(=O)Nc2cc(Cl)c(Cl)cc2Cl)nc(O)cc1=O	-52	-13	i	40	i	x
Cn1c(=O)c(NCCO)c2c3c(cccc31)C(=O)c1ccccc1-2	-37	90*	i	16	i	103*
COc1ccc(NC(=O)N(CCN2CCCC2)Cc2cc3cc(OC)c(OC)cc3[nH]c2=O)cc1	-28	58*	i	15	i	18
